# Data as given in ChEMBL document CHEMBL3988442, “University of Dundee, Small-Polar-MMV Screening Library” (2021).
# Out of some 69,000 compounds screened, about 1,000 (1.4%) showed an effect of 50% or more. The full list was thinned out, with strong results kept by preference.
# Tested on: Leishmania donovani
# Assay: Leishmania intramacrophage assay
# Format: functional, organism-based
# Set-up: scale not given: in the data most compounds retested in dose-response had high values
compound,measurement,setting,value
CC(C)(C)C(=O)N1CCN(Cn2nccc2-c2cccnc2)CC1,Percent Effect,"30.3 µM, […]",7.096%
c1cncc(-c2ccnn2CN2CCC3(CC2)OCCO3)c1,Percent Effect,"30.3 µM, […]",24.88%
COc1ccc(CC2CN(C(=O)c3ocnc3C)CCO2)cc1 (stereo not drawn),Percent Effect,"30.3 µM, […]",-6.657%
N#Cc1ccccc1C(=O)N1C[C@H](CO)C[C@H](CN2CCCC2)C1,Percent Effect,"30 µM, 30.03 µM",18.98%
Cc1nc2ccnn2c(C)c1CCC(=O)N1CCN(CCO)CC1,Percent Effect,30 µM,14.29%
CC(=O)N1CCCC(c2ccc(Cc3ccccc3)cn2)C1 (stereo not drawn),Percent Effect,"30.3 µM, […]",-26.06%
Cc1nc(CN2CCO[C@H]3CN(C(=O)c4cscn4)C[C@H]32)cs1,Percent Effect,"30.3 µM, […]",38.15%
Cc1ccsc1CN1CCc2nc3ccsc3c(=O)n2CC1.Cl,Percent Effect,"30.3 µM, […]",14.2%
Nc1nc(NCCO)cc(N2CCc3c([nH]c4ccccc34)C2)n1,Percent Effect,"30.3 µM, […]",50.32%
COc1ccc2[nH]c3c(c2c1)CN(c1cc(NCCO)nc(N)n1)CC3,Percent Effect,"30.3 µM, […]",13.82%
CC(C)Cc1ncc2c(n1)CN(c1cc(NCCO)nc(N)n1)C2,Percent Effect,"30.3 µM, […]",22.17%
CC(=O)N1CCO[C@@H]2CN(Cc3ccccc3F)C[C@@H]2C1.O=C(O)C(F)(F)F,Percent Effect,"30.3 µM, […]",6.292%
O=C(NCc1cccs1)C1CNCC12CCOCC2.O=C(O)C(F)(F)F (stereo not drawn),Percent Effect,"30.3 µM, […]",12.59%
CCN1CCC(NC(=O)N(C)Cc2csc3ccccc23)CC1,Percent Effect,"30.3 µM, […]",82.94%
CC(C)CN1CCC(NC(=O)N(C)Cc2csc3ccccc23)CC1,Percent Effect,"30.3 µM, […]",39.03%
CN(Cc1csc2ccccc12)C(=O)NC1CCS(=O)(=O)C1 (stereo not drawn),Percent Effect,"30.3 µM, […]",11.38%
COc1ccc(CCC(=O)Nc2cccnc2N2CCCC2)cc1Br,Percent Effect,"30 µM, 30.03 µM",33.61%
Cc1ccc(CNC(=O)CN2CCOC(Cn3cncn3)C2)s1 (stereo not drawn),Percent Effect,30 µM,21.75%
Cc1nc(Nc2nnc(C)s2)cc(C2CCCN2c2ccncn2)n1 (stereo not drawn),Percent Effect,"30.3 µM, […]",-2.613%
CCC(NC(=O)C(C)(C)C)c1ccccc1C (stereo not drawn),Percent Effect,"30.3 µM, […]",-8.319%
CC(=O)N1CCN(C(=O)NC(C)C)CC2(CC(=O)N(C)C2)C1 (stereo not drawn),Percent Effect,"30.3 µM, […]",6.648%
CC(C)CC(=O)N1CCN(C(=O)NC(C)C)CC2(CC(=O)N(C)C2)C1 (stereo not drawn),Percent Effect,"30.3 µM, […]",-8.176%
COCC(=O)N1CCN(C(=O)NC(C)C)CC2(CC(=O)N(C)C2)C1 (stereo not drawn),Percent Effect,"30.3 µM, […]",56.1%
CCc1cnc(CN(C)C2CCN(CCCNS(C)(=O)=O)C2)o1 (stereo not drawn),Percent Effect,"30.3 µM, […]",8.531%
c1csc(CCC2CCCCN2Cc2noc(C3CC3)n2)c1 (stereo not drawn),Percent Effect,"30.3 µM, […]",-14.11%
CCC1CCCCCN1C(=O)c1ccc(N2CCC(O)CC2)cc1 (stereo not drawn),Percent Effect,"30.3 µM, […]",32.16%
CCCOc1c(Cl)cc(C(=O)N2CCOC23CCN(C)CC3)cc1Cl,Percent Effect,"30.3 µM, […]",88.42%
CCN1CCC2(CC1)OCCN2C(=O)c1cc(Cl)c(OC)c(Cl)c1.Cl,Percent Effect,"30.3 µM, […]",18.32%
CCN1CCC2(CC1)OCCN2C(=O)c1ccc(OC)c(Cl)c1.Cl,Percent Effect,"30.3 µM, […]",22.75%
Cc1nc2c(c(NCC(O)C(F)(F)F)n1)CCNCC2 (stereo not drawn),Percent Effect,"30.3 µM, […]",-15.94%
CCCc1noc(C2CC(=O)N(Cc3ccccc3)C2)n1 (stereo not drawn),Percent Effect,"30.3 µM, […]",62.8%
CC1c2ncc(COCC3CC3)n2CCN1C.O=C(O)C(F)(F)F (stereo not drawn),Percent Effect,"30.3 µM, […]",11.79%
Cn1cc(-c2cc(-c3cnn(C)c3)n(CC(=O)NC3CC3)n2)cn1,Percent Effect,"30.3 µM, […]",-1.984%
CCOc1cc(C(=O)N2CCN(CC)CC2)cc2occc12,Percent Effect,"30.3 µM, […]",-20.1%
COCC(=O)N1CCCC(COc2ccccc2C)C1 (stereo not drawn),Percent Effect,"30.3 µM, […]",0.2743%
O=C(c1cnn2c1OCCC2)N1CCC(Cc2ccccc2)CC1,Percent Effect,"30.3 µM, […]",-34.88%
CCc1nc(N)sc1C(=O)N1CCCC(CCc2ccccc2C)C1 (stereo not drawn),Percent Effect,"30 µM, 30.03 µM",59.23%
O=C(C1CCCO1)N1CCC2(CC1)COCCN(Cc1cccnc1)C2.O=C(O)C(F)(F)F.O=C(O)C(F)(F)F (stereo not drawn),Percent Effect,"30.3 µM, […]",54.72%
Cc1c(C)n(Cc2ccccn2)c2nc3c(c(N)c12)CCCCC3,Percent Effect,"30.3 µM, […]",38.18%
CCOCCC(=O)N(C)CC1Cc2ccccc2CN1C (stereo not drawn),Percent Effect,"30.3 µM, […]",29.01%
O=C(NCC(=O)N1CCCCC1)c1ccoc1,Percent Effect,"30 µM, 30.03 µM",-16.27%
Cc1cc(C)n(CC2CCCN2CC(=O)N(C)Cc2ccc(C)o2)n1 (stereo not drawn),Percent Effect,"30.3 µM, […]",94.04%
Cc1ccc2c(n1)N(CCN(C)C)CCN(C(=O)c1ccc[nH]1)C2.O=C(O)C(F)(F)F.O=C(O)C(F)(F)F,Percent Effect,"30 µM, 30.03 µM",20.64%
Cc1ccoc1C(=O)NCCS(=O)(=O)N1CCSCC1,Percent Effect,"30.3 µM, […]",62.05%
O=C1CCC(=O)N1CCN1CCC(=Cc2ccccc2)CC1,Percent Effect,"30.3 µM, […]",5.63%
COCCN(CC1CC1)c1nc(CCN)nc2ccccc12,Percent Effect,"30.3 µM, […]",14.22%
CS(=O)(=O)CCNC(=O)N1CC2(CCCC2)c2ccccc21,Percent Effect,"30.3 µM, […]",0.5956%
Cc1nn(CCC#N)c(C)c1[C@@H]1C=C[C@@H](NCc2cccc(Cl)c2)C1,Percent Effect,"30.3 µM, […]",-10.48%
O=C1CC(c2cccnc2)c2c(c(C(=O)O)cn2-c2ccccc2)N1 (stereo not drawn),Percent Effect,"30 µM, 30.03 µM",-20.51%
CS(=O)(=O)NCc1cn2c(n1)CN(Cc1cccnc1)CC2.O=C(O)C(F)(F)F.O=C(O)C(F)(F)F,Percent Effect,"30.3 µM, […]",33.92%
O=C(c1cccnc1O)N1CCCN(c2cccnn2)CC1,Percent Effect,"30.3 µM, […]",3.038%
Cc1nc(CN2CCCC(NCCOc3ccccc3)C2)no1 (stereo not drawn),Percent Effect,"30 µM, 30.03 µM",33.1%
Cc1nc(N)cc(N2CCCC(COc3cccc(F)c3)C2)n1 (stereo not drawn),Percent Effect,"30.3 µM, […]",87.26%
